# Source: PubChem
# ALR inh – human ALR oxidase inhibition via reduced H2O2 | P55789 | purified ALR, DTT oxidation, H2O2 HRP-luminol luminescence | inhibition, % (test concentration not listed) | actives 3.8% (n = 290,000) | AID 485317;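 active = mean replicate inhibition above about 79%, with every replicate also reaching it, limit read from the data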
# HDAC3 inhib – inhibitors of human histone deacetylase 3. inhibition, % at 8.3 µM. AID 2718. recombinant HDAC3, fluorogenic peptide/trypsin coupled, fluorescence. O15379. actives 0.15% (n = 320,000); in the data active = inhibition above about 26%, passing the limit was not always enough
# Target sequence (O15379 whole entry, looked up): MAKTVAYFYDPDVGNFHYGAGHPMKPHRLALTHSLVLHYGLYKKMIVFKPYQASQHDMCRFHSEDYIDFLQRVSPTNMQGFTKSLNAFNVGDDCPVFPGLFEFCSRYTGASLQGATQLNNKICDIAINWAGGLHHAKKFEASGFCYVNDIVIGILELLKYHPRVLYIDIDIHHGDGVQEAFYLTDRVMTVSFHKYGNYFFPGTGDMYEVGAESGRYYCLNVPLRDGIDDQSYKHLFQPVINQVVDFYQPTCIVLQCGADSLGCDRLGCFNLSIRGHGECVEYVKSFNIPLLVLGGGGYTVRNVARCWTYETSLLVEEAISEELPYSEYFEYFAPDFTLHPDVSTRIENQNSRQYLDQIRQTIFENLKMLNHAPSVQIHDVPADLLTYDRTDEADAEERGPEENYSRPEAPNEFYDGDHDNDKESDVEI
# Rtt109 Vps75 – blocks Candida albicans Rtt109/Vps75 acetyltransferase activity | actives 0.16% (n = 330,000) | purified Rtt109/Vps75, ThioGlo CoA-SH fluorescence, 4 h | AID 540336 | inhibition, % at 34.9 µM | Q5AAJ8;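 active = inhibition of at least 50% in every replicate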
# GRK2 aptamer HTS – human GRK2 inhibition via aptamer displacement; P25098; bead flow cytometry, FAM-aptamer displacement from GRK2; inhibition of aptamer binding, % at 10 µM; actives 0.59% (n = 330,000);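 active = inhibition of aptamer binding above 40%, roughly 3 SD of noise, on plates passing a quality check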;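 also: median bead fluorescence of bound FAM aptamer so fluorescent compounds give negative values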
# Efflux pump inh – blocks antifungal efflux pumps in multiplex yeast assay | AID 485275 | inhibition, % at 10 µM | S. cerevisiae Candida pump triplex, Nile Red efflux | actives 0.44% (n = 330,000);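 active = plate passing quality check with inhibition over a set limit, or well fluorescence over plate mean plus 4 SD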;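 also: Nile Red retained in pooled yeast measured as flow cytometry median fluorescence; 0% = buffer negative control and 100% = Enniatin B positive control; higher means more Nile Red kept so more efflux inhibition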
# Rce1 inh – inhibitors of yeast Ras-converting enzyme | AID 2563 | calls only | Q03530 | yeast membranes, quenched prenylated peptide cleavage fluorescence | actives 0.27% (n = 290,000);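 active = fall in fluorescence gain of 50% or more versus controls, with final raw signal at or below 3038400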;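 also: plate controls were neutral control wells for no effect and wells lacking membranes for full effect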
# Target sequence (Q03530 whole entry, looked up): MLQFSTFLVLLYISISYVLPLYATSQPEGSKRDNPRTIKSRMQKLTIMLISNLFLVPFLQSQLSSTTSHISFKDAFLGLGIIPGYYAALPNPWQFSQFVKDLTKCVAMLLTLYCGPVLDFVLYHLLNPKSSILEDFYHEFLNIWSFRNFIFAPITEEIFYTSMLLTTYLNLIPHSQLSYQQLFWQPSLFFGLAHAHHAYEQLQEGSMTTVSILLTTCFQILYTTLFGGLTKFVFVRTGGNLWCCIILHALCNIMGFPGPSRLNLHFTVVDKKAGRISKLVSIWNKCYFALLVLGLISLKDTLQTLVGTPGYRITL
# GRK2 CP1 – confirmation of human GRK2 inhibitors displacing RNA aptamer; shares compounds with GRK2 aptamer HTS; bead-bound GRK2, FAM-aptamer displacement, flow cytometry; aptamer displacement, % at 10 µM; actives 4% (n = 2,000); AID 504451;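 active = aptamer displacement above 40%, near three times the noise of non-fluorescent compounds, on plates passing quality checks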;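 also: negative values mostly reflect intrinsic compound fluorescence rather than true enhancement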
# FAM quench CP1 – aptamer fluorescence quenching in GRK2 counter-screen; shares compounds with GRK2 aptamer HTS; Carboxyfluorescein RNA aptamer on beads, flow cytometry quenching; hits give low values; fluorescence response (% of DMSO), % at 10 µM; 2,000 tested, under 10 active;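 active = compounds that quench the bead-bound fluorescent RNA probe, cutting fluorescence to under half of the solvent control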;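 also: counterscreen run without GRK2 so only probe quenching by compound is measured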
# GRK2 CP2 – human GRK2 inhibition confirmation, cherry pick 2. 360 tested, under 10 active. inhibition of aptamer binding, % at 10 µM. shares compounds with GRK2 aptamer HTS. AID 504782. bead-bound GRK2, FAM-aptamer displacement, flow cytometry;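 active = inhibition of aptamer binding above 40%, about triple the noise seen with nonglowing compounds, on plates passing quality control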;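 also: negative values mostly come from compounds that fluoresce themselves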
# FAM quench SP – aptamer fluorescence quenching in GRK2 counter-screen | AID 588494 | shares compounds with GRK2 aptamer HTS | fluorescence response vs DMSO, % at 10 µM | 360 tested, under 10 active | carboxyfluorescein RNA aptamer beads, flow cytometry quenching; hits give low values;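 active = response vs DMSO under 50%, meaning signal dropped by over half, treated as fluorescence quencher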;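 also: labelled aptamer on streptavidin beads without GRK2 as a quench counter-screen; 100% = bead fluorescence of DMSO wells and lower means quenching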
# The depositor's hits bear a star; i = inactive; x = no result shown. This is a sample that favours compounds with a hit; in the whole collection about 4.5% have one here.
SMILES,ALR inh,HDAC3 inhib,Rtt109 Vps75,GRK2 aptamer HTS,Efflux pump inh,Rce1 inh,GRK2 CP1,FAM quench CP1,others
CC(C)C[C@H](NC(=O)OC(C)(C)C)C(=O)N1CCC(C(=O)O)CC1,-4.8,4.9,-6.7,65.0*,0.0,i,0.0,101.2,
COc1ccc(NC(=O)CN(C)C(=O)C(C)Oc2ccc(Br)cc2)cc1 (centres undefined),-1.3,1.6,8.1,0.0,0.0,i,x,x,
CC1CCCN(S(=O)(=O)c2ccc(NC(=O)C3CC(=O)N(c4ccccc4)C3)cc2)C1 (centres undefined),-11.9,0.3,10.0,100.0*,0.3,x,2.6,102.3,
CC(=O)Nc1cccc(N=NN2CCOCC2)c1,6.6,-31.0,2.1,0.0,0.1,i,x,x,
COc1cccc(OC)c1OC(=O)C1CC(=O)N(c2ccc3c(c2)OCCO3)C1 (centres undefined),-8.4,-3.7,-11.7,2.0,0.1,x,x,x,GRK2 CP2=30.4;FAM quench SP=104.0
C/C=C(/C)C(=O)O[C@@H]1[C@H](OC(C)=O)c2c(ccc3ccc(=O)oc23)OC1(C)C,-5.2,2.5,11.2,0.0,0.1,i,x,x,
CC1(C(=O)NNC(=O)c2cccc([N+](=O)[O-])c2)CC1(Br)Br (centres undefined),-0.2,1.8,-11.3,40.0,0.0,i,-4.0,101.5,
COc1ccc(C2CC(c3ccccc3F)=NN2c2ccc(S(N)(=O)=O)cc2)cc1 (centres undefined),x,x,2.4,0.0,-0.2,x,x,x,
CN(CCO)C(=O)c1c(NC(=O)c2ccccc2)sc2c1CCCC2,-0.8,-3.5,0.2,42.0*,0.5,x,0.9,95.2,
CCn1ccc(C(=O)Nc2ccccc2SC)n1,1.0,2.7,23.0,0.0,-0.1,i,x,x,
Clc1c2c(nc3ccccc13)CCC2,-4.9,-2.6,-2.0,1.0,-0.2,i,x,x,GRK2 CP2=-7.6;FAM quench SP=126.0
CC(C)Sc1nc2ccccc2n1CC(=O)O,-18.5,-4.0,9.8,0.0,-0.2,i,x,x,
CCN(CC)CCCN(C(=O)c1ccco1)c1nc(-c2ccc(Cl)cc2)cs1,-20.1,4.1,2.6,66.0*,0.0,i,-15.4,99.1,
COc1ccc(C(=O)NC(C(=O)N2CCN(c3ccccc3O)CC2)C(C)C)cc1 (centres undefined),65.7,3.7,4.5,3.0,-0.2,i,x,x,
CC(=O)Nc1ccc(S(=O)(=O)NNC(=O)c2cccc(Cl)c2)cc1,99.0*,-0.1,x,92.0*,-0.1,i,-0.8,99.9,
COCCNC(=O)C(c1ccc(C)cc1)N(C(=O)CCC(=O)Nc1ccccn1)C1CCCCC1 (centres undefined),3.5,-10.7,-7.5,3.0,-0.1,i,x,x,
CC(CCN1CCC(CN2C(=O)C(=O)NC[C@@H]2Cc2ccccc2)CC1)c1ccccc1 (some centres undefined),x,x,-3.1,x,x,x,x,x,
NC(=O)C(=O)N/N=C/c1cccc(C(F)(F)F)c1,-6.1,1.2,-1.5,61.0*,0.1,i,-0.3,101.1,
COc1ccc(OC)c(-c2cc(C(=O)Nc3c(C)n(C)n(-c4ccccc4)c3=O)no2)c1,4.2,2.2,3.9,0.0,0.1,i,x,x,
Cc1cc(C)c(S(=O)(=O)N(C)CC(=O)NCCCn2ccnc2)c(C)c1,2.4,7.2,-3.4,0.0,-0.1,i,x,x,
O=C(Nc1cccc(F)c1)C1CCCN(S(=O)(=O)c2ccc(-n3cnnn3)cc2)C1 (centres undefined),-12.4,-0.2,-0.7,2.0,0.1,i,x,x,
CCC(CC)c1nc(C(N)=O)c2[nH]c(=O)n(-c3ccc(OC)c(OC)c3)c2n1,-9.1,7.7,1.7,1.0,0.4,i,x,x,
CCOC(=O)N1CCN(C(=O)CCCn2c(=S)[nH]c3ccc(Br)cc3c2=O)CC1,x,1.9,5.8,0.0,0.0,i,x,x,
COc1ccccc1CN1CC(C(=O)NCCc2ccccc2Cl)CCC1=O (centres undefined),-4.6,1.2,-7.8,76.0*,-0.1,i,1.6,96.4,
O=c1c2c3c(sc2nc(NCCO)n1CCc1ccccc1)CCCCC3,17.6,2.6,x,90.0*,0.0,i,-4.2,93.7,
SMILES,ALR inh,HDAC3 inhib,Rtt109 Vps75,GRK2 aptamer HTS,Efflux pump inh,Rce1 inh,GRK2 CP1,FAM quench CP1,others
Cn1c(SCC(=O)NCc2ccco2)nnc1-c1cccs1,4.8,2.8,-3.8,86.0*,-0.1,i,3.1,99.6,
N#Cc1ccc(S(=O)(=O)NC2CC2)cc1,-15.4,-0.7,9.3,4.0,0.0,i,x,x,
CCCCc1nc(C(N)=O)c2[nH]c(=O)n(-c3ccc(OC)c(OC)c3)c2n1,-17.6,0.4,-4.3,0.0,-0.1,i,x,x,
COc1ccccc1NC(=O)CCS(=O)(=O)c1ccc2c(c1)NC(=O)C(C)S2 (centres undefined),0.7,1.6,1.9,22.0,0.0,i,x,x,GRK2 CP2=10.1;FAM quench SP=97.0
Clc1ccc2c(N/N=C/c3cccc(Br)c3)ccnc2c1,-14.4,-2.9,-10.6,73.0*,-0.1,i,0.1,92.9,
O=[N+]([O-])c1ccc(-c2c(-c3ccccc3)ncc3ccc(F)cc23)cc1,21.8,0.1,-6.8,100.0*,-0.2,x,2.6,104.1,
Cc1cc(SCC(=O)N/N=C/c2ccc(O)c(O)c2)nc2ccccc12,x,6.2,21.3,0.0,0.5,i,x,x,
Cc1ccc(S(=O)(=O)C2(C(=O)Nc3ccc4c(c3)OCO4)CC2)cc1,x,-7.0,-2.9,0.0,0.3,i,x,x,GRK2 CP2=13.8;FAM quench SP=98.0
CC1=C(C(=O)OCc2ccccc2)C(c2cccc(F)c2)NC(=O)N1 (centres undefined),-3.8,1.6,-0.6,51.0*,0.2,i,5.4,82.4,
CCOc1ccccc1N(C)C(=O)CCS(=O)(=O)c1ccc2c(c1)NC(=O)CO2,1.1,2.7,-3.2,0.0,0.1,i,x,x,GRK2 CP2=i;FAM quench SP=107.0
COc1ccc(CCNC(=O)CS(=O)(=O)Cc2nc(-c3ccccc3Cl)oc2C)cc1OC,66.4,0.2,-1.0,66.0*,0.0,i,1.0,95.8,GRK2 CP2=-20.7;FAM quench SP=103.0
COc1cccc(C(=O)OCC(=O)NC(C)CCc2ccccc2)c1O (centres undefined),x,2.1,-15.0,1.0,-1.1,i,x,x,
CC(C)[C@H](NS(=O)(=O)c1cccc(Cl)c1)C(=O)OCC(=O)NC(=O)CN1CCCC1=O,-5.8,-1.3,-1.4,45.0*,0.1,x,38.7,99.9,
O=C(CCSCCC(=O)NCc1ccccc1)NCc1ccccc1,-1.6,-1.0,-11.5,87.0*,0.1,i,1.2,100.6,
COc1ccc(NC(=O)c2ccc(NCCN3C(=O)CCC3=O)c([N+](=O)[O-])c2)cc1,-2.2,4.7,-11.0,7.0,0.1,x,x,x,
COc1ccccc1CNC(=O)CCNS(=O)(=O)c1cccc2nonc12,x,2.3,-6.1,0.0,0.2,i,x,x,
